USP30 block – blocks human USP30 ubiquitin-rhodamine cleavage. Q70CQ3. purified USP30, Ub-rhodamine cleavage fluorescence. inhibition, % at 25 µM. 47,000 compounds, 5.3% hits
USP28 block – inhibitors of human USP28 deubiquitinase. purified USP28, Ub-rhodamine cleavage fluorescence, 30 min. inhibition, % at 25 µM. 47,000 compounds, 3% hits. AID 1645857
USP17 inh – blocks human USP17 ubiquitin-rhodamine cleavage | inhibition, % at 50 µM | purified USP17, Ub-rhodamine cleavage fluorescence, 3 h | A8MUK1 | 47,000 compounds, 6.5% hits
USP10 block – blocks human USP10 ubiquitin-rhodamine cleavage; AID 1645856; Q14694; inhibition, % at 20 µM; 47,000 compounds, 1.1% hits; purified USP10, Ub-rhodamine fluorescence, 60 min
USP8 block – blocks human USP8 ubiquitin-rhodamine cleavage; inhibition, % at 20 µM; AID 1645853; purified USP8, Ub-rhodamine cleavage fluorescence, 30 min; 47,000 compounds, 4.2% hits
Active calls of the source: *. A selection: hits, their analogues and other compounds. The true share with any hit is near 13%. Cut-off read from the data, not from the text of the source: active = inhibition above about 30%; inactive = the rest.

`O=C(c1cn(-c2cccc(F)c2)nn1)N1CCN(c2ccccc2)CC1` gave USP30 block -140, USP28 block -16, USP17 inh -10, USP10 block -2 and USP8 block 1.
CCOc1cc2[nH]c(=O)n(CC3CCC(C(=O)NCCc4c[nH]c5ccccc45)CC3)c(=O)c2cc1OCC (stereo unspecified) was read as USP30 block 37*, USP28 block -6, USP17 inh 23, USP10 block 19 and USP8 block -10.
COc1ccc(NC(=O)Nc2ccc3nc4n(c(=O)c3c2)CCCC4)cc1OC was read as USP30 block 12, USP28 block 31*, USP17 inh 4, USP10 block 6 and USP8 block 2.
`COc1ccc(N(CC(=O)NC2CCCCC2)C(=O)c2ccc(-c3ccccc3)[nH]2)cc1OC` gave USP30 block -11, USP28 block -8, USP17 inh 78*, USP10 block 25 and USP8 block 3.
For Fc1ccc(C2(c3nnc(C4CC4)o3)CCOCC2)cc1 the results were USP30 block 26, USP28 block 8, USP17 inh 14, USP10 block 1 and USP8 block 22.
Screening Cc1nc2c(c3c1[nH]c1ccccc13)C(=O)CC(C)(C)C2 returned USP30 block -128, USP28 block -65, USP17 inh -57, USP10 block -5 and USP8 block -32.
Screening COc1ccc(-c2cc3nc([C@H](C)NC(=O)COc4cccc(F)c4)nn3cn2)cc1 returned USP30 block 28, USP28 block -5, USP17 inh 17, USP10 block 12 and USP8 block 5.
O=S1(=O)CCN(Cc2cccnc2)c2c(Oc3ccccc3F)nc(F)c(Cl)c21 was read as USP30 block 12, USP28 block 2, USP17 inh 13, USP10 block -1 and USP8 block 15.
Cc1ccc2c(c1)[C@]1(C(=O)N2)[C@@H](C(=O)c2ccccc2)[C@]2(C(=O)Nc3ccccc32)[C@@H]2CCCN21 was read as USP30 block -3, USP28 block 0, USP17 inh 52*, USP10 block 2 and USP8 block 0.
`Cc1cc(C)c2nc(N3CCCC(C(=O)NCc4cccc(F)c4)C3)sc2c1` (stereo unspecified) gave USP30 block 37*, USP28 block 7, USP17 inh 22, USP10 block 6 and USP8 block 22.
For Cc1cc(C)c2c(-n3cccc3)nn(Cc3ccc(C(=O)NCC4CCCO4)cc3)c2n1 (stereo unspecified) the results were USP30 block 6, USP28 block 10, USP17 inh 0, USP10 block -1 and USP8 block 5.
Screening O=C(Cn1cc(S(=O)(=O)Cc2cccc(F)c2)c2ccccc21)N1CCCCC1 returned USP30 block 1, USP28 block 0, USP17 inh -2, USP10 block 0 and USP8 block 3.
O=C(NCc1noc(CCc2ccccc2)n1)C1CCCCC1 was read as USP30 block -5, USP28 block -3, USP17 inh -5, USP10 block -4 and USP8 block -3.
COc1ccc(C(=O)CSc2nnc(-c3cc4ccccc4o3)n2C)cc1 was read as USP30 block 2, USP28 block 0, USP17 inh 13, USP10 block 12 and USP8 block 12.
Cc1cccc2cc3c(nc12)N(S(=O)(=O)c1ccc(F)cc1)CC3 was read as USP30 block -4, USP28 block 2, USP17 inh 3, USP10 block 3 and USP8 block 4.
For COc1cccc(/C=C/c2nc(C#N)c(N3CCN(C(=O)c4cccs4)CC3)o2)c1 the results were USP30 block 52*, USP28 block 21, USP17 inh 8, USP10 block 7 and USP8 block 12.
CC(C)N(Cc1cc(=O)[nH]c2ccccc12)C(=O)c1ccc(C(C)(C)C)cc1 was read as USP30 block 16, USP28 block 34*, USP17 inh 6, USP10 block 5 and USP8 block 5.
For CC(Oc1ccc(F)cc1)C(=O)Nc1cccc2cccnc12 (stereo unspecified) the results were USP30 block 23, USP28 block 19, USP17 inh 16, USP10 block 9 and USP8 block 20.
c1cncc(CN2CCC[C@H]2c2nc(-c3ccc(-n4ccnc4)nc3)no2)c1 was read as USP30 block 1, USP28 block 0, USP17 inh 41*, USP10 block -5 and USP8 block 24.
`CC1CCc2cc(F)ccc2N1S(=O)(=O)c1cc(Br)cnc1N` (stereo unspecified) gave USP30 block 18, USP28 block 34*, USP17 inh 17, USP10 block 10 and USP8 block 10.
Screening O=C(CCCCn1c(=O)c2ccccc2n(Cc2ccccc2F)c1=O)NCCc1ccccc1 returned USP30 block 0, USP28 block 3, USP17 inh 56*, USP10 block 11 and USP8 block 17.
Screening Cc1ccccc1OCC(=O)Nc1ccc2c(c1)CN(C(=O)c1ccco1)CC2 returned USP30 block 26, USP28 block 37*, USP17 inh 22, USP10 block 7 and USP8 block 0.
`C[C@H]1CCN(C(=O)CN)[C@@H](Cc2ccccc2)c2nc3ccccc3n21` gave USP30 block -1, USP28 block 0, USP17 inh -20, USP10 block -5 and USP8 block -59.
Cc1ccc(-n2nnc(C(=O)Nc3ccc(C)c(C)c3)c2C)cc1 was read as USP30 block 27, USP28 block 12, USP17 inh 19, USP10 block 4 and USP8 block 40*.
For CC(C)CCNC(=O)c1ccc2ccnc(N3CCN(c4ccccc4F)CC3)c2c1 the results were USP30 block -35, USP28 block -15, USP17 inh 19, USP10 block -8 and USP8 block 67*.
`CN1CCc2nc(NC(=O)COc3ccc(C#N)cc3)sc2C1` gave USP30 block 59*, USP28 block 33*, USP17 inh 83*, USP10 block -3 and USP8 block -3.
For CC(C)=CCC/C(C)=C/CC/C(C)=C/Cc1c(C)cc(O)cc1O the results were USP30 block 27, USP28 block 32*, USP17 inh 39*, USP10 block 19 and USP8 block 8.
For Cc1cccc(NC(=O)CSc2nnc(-c3n[nH]c4c3CCC4)n2N)c1C the results were USP30 block 38*, USP28 block 9, USP17 inh 67*, USP10 block 20 and USP8 block 51*.
O=C(NC1CCCCC1)c1nc(Cn2cnc3ccccc3c2=O)no1 was read as USP30 block 0, USP28 block -1, USP17 inh 14, USP10 block 3 and USP8 block 12.
For COc1ccccc1[C@]12C[C@H]1CN(C(=O)Nc1ccncc1)c1cccnc1C2=O the results were USP30 block 34*, USP28 block 7, USP17 inh 15, USP10 block 0 and USP8 block -10.

From PubChem BioAssay
